High-throughput results deposited in PubChem BioAssay by several laboratories.
Sampled rows, rich in hits. Any-hit rate of the full collection: about 3.4%.
PG9 binder – binders of HIV-1 gp120 antibody PG9, primary screen, biochemical, TR-FRET; TR-FRET gp120-PG9 antibody binding; inhibition, % at 6.7 µM; 0.43% of 360,000 active; AID 624416, 2012; in the data active = inhibition above about 8.5%
HSF1 inhib – HSF1 inhibitors in luciferase reporter cells, primary screen, cell-based, NIH3T3, luminescence. NIH3T3-HGL HSE-luciferase, MG132-induced, luminescence 8 h; stronger effect = lower value. activity change, negative = inhibition, % at 7.5 µM (by protocol). 0.77% of 300,000 active. AID 2098, 2009;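 active = more than half of replicate wells show activity change below -50%, luminescence cut by over half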;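 also: luciferase reports HSF-1 transcriptional activity via heat shock element; 0% = median of DMSO wells and -100% = zero luminescence signal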
SMARCA2 act – SMARCA2 (BRM) function activators, primary screen, cell-based, luminescence, high throughput; MG213 cells, MMTV-luciferase reporter, dexamethasone, overnight; activation, % at 9.1 µM; 1% of 370,000 active; AID 652017, 2013; in the data active = activation above about 7.8%;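 also: 0% = vehicle wells and 100% = reference activator wells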
FXN GAA850 act – FXN promoter activators, primary screen, cell-based, luciferase luminescence, HEK293 lucGAA850; HEK293 lucGAA850 FXN promoter luciferase reporter, 24 h; percent of 10 µM SAHA response; 0.56% of 360,000 active; activation, % at 6 µM;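 active = activation above the average of all compounds screened plus 3 SD, cutoff fixed separately per campaign, cut at about 7.5% in these data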;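 also: 0% = DMSO wells and 100% = 10 µM SAHA wells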
HSP90 refold inh – HSP90 inhibitors, primary screen, cell lysate, luminescence; Rabbit reticulocyte lysate, luciferase refolding luminescence, 3 h; inhibition, % at 5.6 µM; 0.91% of 290,000 active; AID 1789, 2009;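 active = inhibition above the screen-wide mean plus 3 SD, computed separately per campaign, cut at about 16% in these data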;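 also: 0% = DMSO wells and 100% = 60 µM geldanamycin wells; inhibitors lower the luminescence because luciferase stays unfolded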
AI-2 QS modul – Vibrio harveyi AI-2 quorum sensing modulators, primary screen, JMH597 strain, luminescence/OD600 ratio; Vibrio harveyi JMH597 AI-2 luminescence/OD600 ratio, 9 h; stronger effect = lower value; strain lacks LuxN and CqsS sensors; 0 = neutral-control median; activity change, % at 7.5 µM; 0.4% of 300,000 active; in the data active = activity change below about -75%, passing the limit was not always enough;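 also: luminescence divided by OD600 gain over 9 h not by final OD600 alone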
HSP90 inh confirm – HSP90 inhibitors, confirmation, cell lysate, luminescence | shares compounds with HSP90 refold inh | inhibition, % at 5.9 µM | rabbit reticulocyte lysate, luciferase refolding luminescence, 3 h | 64% of 2,300 active; in the data active = inhibition above about 18%;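 also: 0% = vehicle wells and 100% = reference inhibitor wells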
luciferase ctr – firefly luciferase inhibitors, HSP90 counter-screen, confirmation, artefact control for HSP90 inhibitor project, biochemical, luminescence, triplicate | inhibition, % at 5.9 µM | 48% of 2,300 active | purified native firefly luciferase | shares compounds with HSP90 refold inh;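 active = inhibition above the mean inhibition of all tested sample wells plus 3 SD, cut at about 10% in these data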;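 also: 0% = DMSO with luciferase and 100% = wells lacking luciferase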
Target sequence (P08659 whole entry, looked up): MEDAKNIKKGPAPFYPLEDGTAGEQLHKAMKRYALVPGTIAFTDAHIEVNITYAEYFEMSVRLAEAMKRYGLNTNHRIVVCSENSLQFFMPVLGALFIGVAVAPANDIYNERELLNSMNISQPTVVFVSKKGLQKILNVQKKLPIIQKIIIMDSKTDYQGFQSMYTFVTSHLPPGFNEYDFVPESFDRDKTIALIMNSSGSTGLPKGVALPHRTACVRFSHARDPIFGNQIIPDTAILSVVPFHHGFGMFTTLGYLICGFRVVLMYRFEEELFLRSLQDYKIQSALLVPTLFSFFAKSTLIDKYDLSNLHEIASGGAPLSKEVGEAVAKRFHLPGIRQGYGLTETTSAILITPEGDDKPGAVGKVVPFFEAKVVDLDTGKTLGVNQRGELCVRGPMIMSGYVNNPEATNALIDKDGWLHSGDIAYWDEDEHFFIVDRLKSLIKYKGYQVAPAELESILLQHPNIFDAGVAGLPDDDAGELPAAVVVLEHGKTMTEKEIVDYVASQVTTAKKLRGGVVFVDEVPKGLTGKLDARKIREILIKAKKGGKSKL
An asterisk follows results filed as active; · = no result given.

SMILES | PG9 binder | HSF1 inhib | SMARCA2 act | FXN GAA850 act | HSP90 refold inh | AI-2 QS modul | HSP90 inh confirm | luciferase ctr
O=S1(=O)c2ccc(Br)cc2OC2CCCN1C2 (stereo unspecified) | 0 | · | 0 | · | · | · | · | ·
c1ccc(Nc2nnc(SCc3cccc4ccccc34)s2)cc1 | -1 | 13 | 1 | 4 | 2 | 17 | · | ·
COc1ccc(CCN2C(=O)c3ccccc3C2c2nnnn2C(C)C)cc1OC (stereo unspecified) | 0 | · | -2 | · | · | · | · | ·
O=C(CN1C(=O)CCC1=O)Nc1cccc2c1C(=O)NC2=O | -3 | -8 | -7 | 1 | 21* | 39 | 3 | -3
O=C(Nc1ccc2nc3n(c(=O)c2c1)CCCCC3)c1cc([N+](=O)[O-])ccc1F | 0 | -68* | -6 | -14 | 34* | -16 | 15 | 4
CCc1sc(C(=O)Nc2ncccc2O)cc1C | -2 | 20 | 2 | 2 | 22* | 39 | 52* | 42*
COC(=O)c1cc2c(c3c4cc(OC)ccc4n(S(=O)(=O)c4ccc(F)cc4)c13)C(=O)N(C)C2 | 1 | · | -6 | · | · | · | · | ·
CCOc1ccc(-c2nc(CN(Cc3ccccc3)C[C@@H]3CCC(=O)N3)c(C)o2)cc1 | 0 | -6 | -1 | 4 | 23* | 6 | 41* | -5
Cc1ccccc1CSc1nnnn1-c1ccc(C(N)=O)cc1 | -1 | -3 | -4 | 2 | -1 | 11 | · | ·
CC(C)[C@@H](C)/C=C/[C@@H](C)[C@H]1CC[C@@H]2[C@]1(C)CCC1[C@]23C=C[C@]2(C[C@@H](O)CC[C@]12C)N(c1cnccn1)O3 (stereo partly specified) | 0 | · | 0 | · | · | · | · | ·
COc1ccc(C(=O)Oc2ccc(/C=N/Nc3ccc(Cl)c(C(=O)O)c3)cc2OC)cc1 | 1 | 3 | 4 | 3 | 46* | 60 | 66* | -2
O=C(NCCc1ccccc1)c1cccc(N2CCCC2=O)c1 | · | -3 | · | 2 | 35* | 39 | 52* | 33*
CCN(CC)C(=O)CC[C@H]1CC[C@]2(CCCN(Cc3nccn3C)C2)O1 | · | · | -2 | · | · | · | · | ·
CC(=O)Nc1cccc(-c2cc(-c3c(Cl)cccc3Cl)no2)c1 | -2 | 15 | 1 | 0 | 19* | 12 | -9 | -12
Cc1csc(N2C(=O)C3C4CCC(O4)C3C2=O)n1 (stereo unspecified) | 0 | · | -1 | 1 | · | · | · | ·
O=c1c2c(nc3cc(-c4ccc(F)cc4)[nH]n13)CCCC2 | -1 | 3 | 1 | 0 | 18* | 10 | 44* | 29*
Cc1cc2c(c(=O)o1)[C@@]1(C(=O)N(C)c3ccc([N+](=O)[O-])cc31)C1=C(CCCC1=O)O2 | -1 | · | -7 | · | · | · | · | ·
COc1ccc(C2C(C(=O)Nc3cc(Cl)ccc3F)CCC(=O)N2c2ccc(OC)cc2)cc1 (stereo unspecified) | · | · | 2 | · | · | · | · | ·
CC(C)C(O)(CC#CCN1CCCC1)c1ccccc1 (stereo unspecified) | -1 | 9 | 0 | 0 | 59* | -1 | -5 | -6
CN(C)c1ccc(C(O)Cc2nc3ccccc3n2C)cc1 (stereo unspecified) | -3 | -46 | 1 | -3 | 46* | 1 | 5 | 1
O=C(O)/C=C/c1cnn(-c2ccccc2)c1 | 1 | -15 | 2 | 0 | 53* | 14 | 59* | 38*
Cc1ccccc1-c1cc(=O)c2ccccc2o1 | 0 | · | 2 | 0 | · | · | · | ·
